# From the supplement of paper PMC4466140
# B1: unnamed (peptide)
# chain: GRLRPKRIAPWHLIQ
# B2: unnamed (peptide)
# chain: RVRKTHVPASKRPSG
# Key:
# Test in all cases: SPOT peptide array binding signal intensity (averaged, normalized) (arbitrary units (background-subtracted, floor 0; scale differs between SH3 domains)); higher = stronger binding of the SH3 domain to the peptide
# [1] = biological target: CaNbp2
# Summary of the method: (§1)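 E. coli BL21(DE3) was used to express GST-fused SH3 domains from four yeast species, which were then purified on glutathione Sepharose. These were incubated at 10 μg/ml in TBS-based blocking buffer overnight at 4°C on cellulose membranes carrying synthetic 15-mer peptides, in which cysteines were replaced by serines. Binding signal is the replicate average of normalized, background-subtracted spot intensity, in arbitrary units that differ between domains.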
# [2] = biological target: CaRvs167
# Summary of the method: as §1
# [3] = biological target: CaRvs167-3
# Summary of the method: as §1
# [4] = biological target: CaSho1
# Summary of the method: as §1
# [5] = biological target: CaSla1-D1-D2
# Summary of the method: as §1
# [6] = biological target: CaSla1-D3
# Summary of the method: as §1
# [7] = biological target: ScAbp1
# Summary of the method: as §1
# [8] = biological target: ScBbc1
# Summary of the method: as §1
# [9] = biological target: ScBem1-D1
# Summary of the method: as §1
# [10] = biological target: ScBzz1-D1
# Summary of the method: as §1
# [11] = biological target: ScBzz1-D2
# Summary of the method: as §1
# [12] = biological target: ScCyk3
# Summary of the method: as §1
# [13] = biological target: ScFus1
# Summary of the method: as §1
# [14] = biological target: ScHof1
# Summary of the method: as §1
# [15] = biological target: ScHse1
# Summary of the method: as §1
# [16] = biological target: ScLsb1
# Summary of the method: as §1
# [17] = biological target: ScLsb2
# Summary of the method: as §1
# [18] = biological target: ScLsb3
# Summary of the method: as §1
# [19] = biological target: ScLsb4
# Summary of the method: as §1
# [20] = biological target: ScMyo3
# Summary of the method: as §1
# [21] = biological target: ScMyo5
# Summary of the method: as §1
# [22] = biological target: ScNbp2
# Summary of the method: as §1
# [23] = biological target: ScPex13
# Summary of the method: as §1
# [24] = biological target: ScRvs167
# Summary of the method: as §1
# [25] = biological target: ScSho1
# Summary of the method: as §1
# [26] = biological target: ScSla1-D1-D2
# Summary of the method: as §1
# [27] = biological target: ScSla1-D3
# Summary of the method: as §1
# [28] = biological target: SpAbp1-D1
# Summary of the method: as §1
# [29] = biological target: SpBbc1
# Summary of the method: as §1
# [30] = biological target: SpBzz1-D1
# Summary of the method: as §1
# [31] = biological target: SpBzz1-D2
# Summary of the method: as §1
# [32] = biological target: SpCyk3
# Summary of the method: as §1
# [33] = biological target: SpHof1
# Summary of the method: as §1
# [34] = biological target: SpHof1-2
# Summary of the method: as §1
# [35] = biological target: SpHof1-3
# Summary of the method: as §1
# [36] = biological target: SpHse1
# Summary of the method: as §1
# [37] = biological target: SpLsb1
# Summary of the method: as §1
# [38] = biological target: SpLsb4
# Summary of the method: as §1
# [39] = biological target: SpMyo1
# Summary of the method: as §1
# [40] = biological target: SpNbp2
# Summary of the method: as §1
# [41] = biological target: SpPex13
# Summary of the method: as §1
# [42] = biological target: SpRvs167
# Summary of the method: as §1
# [43] = biological target: SpSla1-D1-D2
# Summary of the method: as §1
# [44] = biological target: SpSla1-D3
# Summary of the method: as §1
# [45] = biological target: AgAbp1
# Summary of the method: as §1
# [46] = biological target: AgBbc1
# Summary of the method: as §1
# [47] = biological target: AgBem1-D1
# Summary of the method: as §1
# [48] = biological target: AgBzz1-D1
# Summary of the method: as §1
# [49] = biological target: AgBzz1-D2
# Summary of the method: as §1
# [50] = biological target: AgCyk3
# Summary of the method: as §1
# [51] = biological target: AgFus1
# Summary of the method: as §1
# [52] = biological target: AgHof1
# Summary of the method: as §1
# [53] = biological target: AgHse1
# Summary of the method: as §1
# [54] = biological target: AgLsb1
# Summary of the method: as §1
# [55] = biological target: AgLsb4
# Summary of the method: as §1
# [56] = biological target: AgMyo5
# Summary of the method: as §1
# [57] = biological target: AgNbp2
# Summary of the method: as §1
# [58] = biological target: AgRvs167
# Summary of the method: as §1
# [59] = biological target: AgSho1
# Summary of the method: as §1
# [60] = biological target: AgSla1-D1-D2
# Summary of the method: as §1
# [61] = biological target: AgSla1-D3
# Summary of the method: as §1
# [62] = biological target: CaAbp1-D1
# Summary of the method: as §1
# [63] = biological target: CaAbp1-D2
# Summary of the method: as §1
# [64] = biological target: CaBbc1
# Summary of the method: as §1
# [65] = biological target: CaBem1-D1
# Summary of the method: as §1
# [66] = biological target: CaBzz1-D1
# Summary of the method: as §1
# [67] = biological target: CaBzz1-D2
# Summary of the method: as §1
# [68] = biological target: CaCyk3
# Summary of the method: as §1
# [69] = biological target: CaFus1
# Summary of the method: as §1
# [70] = biological target: CaHof1
# Summary of the method: as §1
# [71] = biological target: CaHse1
# Summary of the method: as §1
# [72] = biological target: CaLsb1
# Summary of the method: as §1
# [73] = biological target: CaLsb4
# Summary of the method: as §1
# [74] = biological target: CaMyo5
# Summary of the method: as §1
binder,measurement,setting,value
B1,SPOT peptide array binding signal intensity,[1],1940
same,SPOT peptide array binding signal intensity,[2],9.17
same,SPOT peptide array binding signal intensity,[3],49.2
same,SPOT peptide array binding signal intensity,[4],174
same,SPOT peptide array binding signal intensity,[5],143
same,SPOT peptide array binding signal intensity,[6],1
same,SPOT peptide array binding signal intensity,[7],13
same,SPOT peptide array binding signal intensity,[8],24.5
same,SPOT peptide array binding signal intensity,[9],8.5
same,SPOT peptide array binding signal intensity,[10],0.5
same,SPOT peptide array binding signal intensity,[11],3
same,SPOT peptide array binding signal intensity,[12],242
same,SPOT peptide array binding signal intensity,[13],106
same,SPOT peptide array binding signal intensity,[14],0.25
same,SPOT peptide array binding signal intensity,[15],1020
same,SPOT peptide array binding signal intensity,[16],2.5
same,SPOT peptide array binding signal intensity,[17],2
same,SPOT peptide array binding signal intensity,[18],131
same,SPOT peptide array binding signal intensity,[19],2
same,SPOT peptide array binding signal intensity,[20],1
same,SPOT peptide array binding signal intensity,[21],1.5
same,SPOT peptide array binding signal intensity,[22],1940
same,SPOT peptide array binding signal intensity,[23],10
same,SPOT peptide array binding signal intensity,[24],27.7
same,SPOT peptide array binding signal intensity,[25],195
same,SPOT peptide array binding signal intensity,[26],134
same,SPOT peptide array binding signal intensity,[27],5
same,SPOT peptide array binding signal intensity,[28],226
same,SPOT peptide array binding signal intensity,[29],1
same,SPOT peptide array binding signal intensity,[30],228
same,SPOT peptide array binding signal intensity,[31],1.5
same,SPOT peptide array binding signal intensity,[32],7
same,SPOT peptide array binding signal intensity,[33],70
same,SPOT peptide array binding signal intensity,[34],1.5
same,SPOT peptide array binding signal intensity,[35],299
same,SPOT peptide array binding signal intensity,[36],309
same,SPOT peptide array binding signal intensity,[37],5.5
same,SPOT peptide array binding signal intensity,[38],95.5
same,SPOT peptide array binding signal intensity,[39],2.5
same,SPOT peptide array binding signal intensity,[40],110
same,SPOT peptide array binding signal intensity,[41],4
same,SPOT peptide array binding signal intensity,[42],9
same,SPOT peptide array binding signal intensity,[43],≤ 0
same,SPOT peptide array binding signal intensity,[44],≤ 0
B2,SPOT peptide array binding signal intensity,[45],81.5
same,SPOT peptide array binding signal intensity,[46],105
same,SPOT peptide array binding signal intensity,[47],48.5
same,SPOT peptide array binding signal intensity,[48],2
same,SPOT peptide array binding signal intensity,[49],≤ 0
same,SPOT peptide array binding signal intensity,[50],1
same,SPOT peptide array binding signal intensity,[51],118
same,SPOT peptide array binding signal intensity,[52],7
same,SPOT peptide array binding signal intensity,[53],210
same,SPOT peptide array binding signal intensity,[54],0.75
same,SPOT peptide array binding signal intensity,[55],18
same,SPOT peptide array binding signal intensity,[56],≤ 0
same,SPOT peptide array binding signal intensity,[57],91
same,SPOT peptide array binding signal intensity,[58],1
same,SPOT peptide array binding signal intensity,[59],5
same,SPOT peptide array binding signal intensity,[60],18
same,SPOT peptide array binding signal intensity,[61],1.5
same,SPOT peptide array binding signal intensity,[62],919
same,SPOT peptide array binding signal intensity,[63],520
same,SPOT peptide array binding signal intensity,[64],188
same,SPOT peptide array binding signal intensity,[65],18
same,SPOT peptide array binding signal intensity,[66],30
same,SPOT peptide array binding signal intensity,[67],48.8
same,SPOT peptide array binding signal intensity,[68],7.5
same,SPOT peptide array binding signal intensity,[69],200
same,SPOT peptide array binding signal intensity,[70],0.5
same,SPOT peptide array binding signal intensity,[71],9.75
same,SPOT peptide array binding signal intensity,[72],0.5
same,SPOT peptide array binding signal intensity,[73],33
same,SPOT peptide array binding signal intensity,[74],≤ 0
same,SPOT peptide array binding signal intensity,[1],216
same,SPOT peptide array binding signal intensity,[2],1
same,SPOT peptide array binding signal intensity,[3],7.25
same,SPOT peptide array binding signal intensity,[4],89
same,SPOT peptide array binding signal intensity,[5],112
same,SPOT peptide array binding signal intensity,[6],≤ 0
same,SPOT peptide array binding signal intensity,[7],15.5
same,SPOT peptide array binding signal intensity,[8],15.5
same,SPOT peptide array binding signal intensity,[9],51
same,SPOT peptide array binding signal intensity,[10],7.5
same,SPOT peptide array binding signal intensity,[11],≤ 0
same,SPOT peptide array binding signal intensity,[12],51
same,SPOT peptide array binding signal intensity,[13],117
same,SPOT peptide array binding signal intensity,[14],1
same,SPOT peptide array binding signal intensity,[15],469
same,SPOT peptide array binding signal intensity,[16],4.5
same,SPOT peptide array binding signal intensity,[17],7
same,SPOT peptide array binding signal intensity,[18],420
same,SPOT peptide array binding signal intensity,[19],5
same,SPOT peptide array binding signal intensity,[20],2
same,SPOT peptide array binding signal intensity,[21],1.5
same,SPOT peptide array binding signal intensity,[22],91.5
same,SPOT peptide array binding signal intensity,[23],≤ 0
same,SPOT peptide array binding signal intensity,[24],2.17
same,SPOT peptide array binding signal intensity,[25],230
same,SPOT peptide array binding signal intensity,[26],510
same,SPOT peptide array binding signal intensity,[27],8.5
same,SPOT peptide array binding signal intensity,[28],249
same,SPOT peptide array binding signal intensity,[29],≤ 0
same,SPOT peptide array binding signal intensity,[30],41
same,SPOT peptide array binding signal intensity,[31],≤ 0
same,SPOT peptide array binding signal intensity,[32],≤ 0
same,SPOT peptide array binding signal intensity,[33],89.5
same,SPOT peptide array binding signal intensity,[34],≤ 0
same,SPOT peptide array binding signal intensity,[35],247
same,SPOT peptide array binding signal intensity,[36],112
same,SPOT peptide array binding signal intensity,[37],3.75
same,SPOT peptide array binding signal intensity,[38],224
same,SPOT peptide array binding signal intensity,[39],4.25
same,SPOT peptide array binding signal intensity,[40],78
same,SPOT peptide array binding signal intensity,[41],2
same,SPOT peptide array binding signal intensity,[42],1.17
same,SPOT peptide array binding signal intensity,[43],4
same,SPOT peptide array binding signal intensity,[44],≤ 0
